ELG1 genotox – induces genotoxicity in HEK293T cells with luciferase-tagged ELG1 | HEK293T ELG1-luciferase reporter, luminescence, 16 h | Potency, µM (top dose mostly 46 µM), without a hit: top-dose activity change, positive = activation, actives largely listed as activators | 1.3% of 330,000 active | AID 504466; also: % of control where 0% means no effect; nearly all actives have a fitted effect of over 60% in size
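Genotoxicity was scored as increased ELG1-luciferase reporter signal, measured by ONE-Glo luminescence (30 min, room temperature). Compound or vehicle exposure of the HEK293T reporter cells lasted 16 hr at 37°C.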
Rab9 prom act – Rab9 promoter activation | 2.8% of 320,000 active | Huh7 Rab9 promoter-luciferase reporter, luminescence, 24 h | Potency, µM (top dose mostly 9.22 µM), for the others: top-dose activation, negative = inhibition, actives largely listed as activators; also: % of control where 0% means no effect; nearly all actives have a fitted effect of over 60% in size
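Cell-based reporter: Huh7 stable for Rab9 promoter-driven luciferase, plated in reduced-serum medium with 10% FBS at 1500 cells/well, compound-treated 24 h at 37 °C, luminescence read after 10 min reagent.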
NPC1 prom act – activators of NPC1 promoter. 2.4% of 320,000 active. AID 485313. Huh7 NPC1 promoter luciferase reporter, 24 h. Potency, µM (top dose mostly 9.22 µM), without a hit: at the highest dose activation, hits mostly activators; also: % of control where 0% means no effect; nearly all actives have a fitted effect of over 60% in size
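Huh7 cells stably carrying NPC1 promoter–luciferase, plated in Opti-MEM with 10% FBS for 2 h, were exposed to compound in DMSO for 24 h at 37 °C; luciferase reagent was added for 10 min and luminescence read.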
FLuc modulator – counter-screen for miR-21 project: firefly luciferase inhibitors or activators | P08659 | purified FLuc, Km substrates, luminescence inhibition | Potency, µM (top dose mostly 57.5 µM), inactives show top-dose activity change, negative = inhibition, usual class: inhibitors | 6.9% of 360,000 active | AID 588342;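 also: plate controls were vehicle for no effect and reference inhibitor for full effect; nearly all actives have a fitted effect of over 55% in size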
Target sequence (P08659 whole entry, looked up): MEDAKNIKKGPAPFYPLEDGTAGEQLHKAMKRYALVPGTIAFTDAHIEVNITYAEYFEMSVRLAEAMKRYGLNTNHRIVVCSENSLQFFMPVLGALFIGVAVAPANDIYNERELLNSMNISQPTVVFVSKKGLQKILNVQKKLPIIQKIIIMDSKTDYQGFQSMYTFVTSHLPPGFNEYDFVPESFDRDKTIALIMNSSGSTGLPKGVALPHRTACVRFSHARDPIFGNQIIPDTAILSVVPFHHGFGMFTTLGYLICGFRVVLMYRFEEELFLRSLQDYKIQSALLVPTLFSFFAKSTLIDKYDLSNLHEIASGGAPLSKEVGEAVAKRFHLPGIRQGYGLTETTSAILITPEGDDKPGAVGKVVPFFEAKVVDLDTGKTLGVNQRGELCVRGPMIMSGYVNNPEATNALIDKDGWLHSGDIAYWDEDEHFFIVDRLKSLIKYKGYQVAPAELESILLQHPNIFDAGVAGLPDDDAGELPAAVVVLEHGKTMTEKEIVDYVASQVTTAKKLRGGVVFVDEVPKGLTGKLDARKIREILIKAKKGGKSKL
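Biochemical qHTS of compounds, final roughly 60 µM downward over six points, against 10 nM purified firefly luciferase using Km concentrations of substrates (10 uM D-luciferin, 10 uM ATP) in Tris acetate pH 7.5 buffer; luminescence output.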
ELG1 DNA repair – ELG1-dependent DNA repair inhibition. HEK293T ELG1-luciferase reporter, luminescence, 16 h; DNA damage induced by 5-fluorouridine. Potency, µM (titrated, usually from 46.1 µM), for the others: top-dose activity change, negative = inhibition, most hits filed as inhibitors. 2.3% of 330,000 active. AID 504467; also: % is scaled to controls: 0 for no effect and ±100 for the full control effect; nearly all actives have a fitted effect of over 55% in size
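Reporter activity after DNA damage by 5-fluorouridine is monitored. Compound-treated cells incubate 16 hr at 37 °C, then ONE-Glo is added for 30 min before luminescence reading.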
SMN2 splice enh – enhancers of SMN2 splice variant expression. 2.8% of 210,000 active. Potency, µM (series often up to 46.1 µM), without a hit: at the highest dose activity change, positive = activation, actives largely listed as activators. HEK293 SMN2-luciferase splicing reporter, luminescence, 30-36 h; also: % of control where 0% means no effect; nearly all actives have a fitted effect of over 55% in size
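qHTS luciferase splicing reporter: luminescence rises when SMN2 exon 7 is included in transfected HEK293 cells. Compound exposure lasted 30-36 h at 37C, with 4.5 mM final sodium butyrate as control, followed by a ONE-Glo read.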
Numbers without * were called inactive; ? = inconclusive; · = no result shown; [ ] = another dose, or the depositor's remark. An excerpt weighted towards active compounds, which were near 9.3% of everything screened. Calls follow the shape of the dose curve; as a rule, active = well fitted curve in the direction sought with a large enough effect; inconclusive = small, poorly fitted or top-dose-only effect, or another doubt; inactive = no such curve, though single readings can be large; an effect the other way counts as inactive or inconclusive. Potency is read from the fitted curve at half-maximal effect.

SMILES	ELG1 genotox	Rab9 prom act	NPC1 prom act	FLuc modulator	ELG1 DNA repair	SMN2 splice enh
Cc1ccccc1-n1c(SCc2csc(Nc3ccccc3)n2)nnc1-c1cccnc1	-8%	-1%	0%	?	?	-13%
O=C(Nc1cccc(-c2nnc(-c3ccco3)o2)c1)c1ccccc1	-11%	-4%	-1%	?	-26%	-5%
CN(CCC#N)C(=O)COC(=O)/C=C/c1ccc2c(c1)OCO2	5%	17%	8%	1%	0%	-9%
COc1cc2c(cc1OC)C(c1ccc(F)cc1)N(c1cccc(C#N)c1)C(=O)C2 (stereo unspecified)	·	·	·	-5%	·	3%
COC(=O)COc1ccccc1C(=O)Nc1ccc(OC)cc1	1%	1%	-2%	?	11%	-4%
COc1ccc(C(CNC(=O)c2cc3ccccc3o2)N2CCCC2)cc1 (stereo unspecified)	2%	0%	1%	-12%	0%	·
CCN(CC)C(=O)c1ccc(COc2ccc(Cl)c(C)c2)o1	7%	29%	30%	?	?	·
O=C(NCCN1CCOCC1)c1cc(-c2ccc(Cl)cc2Cl)on1	23%	5%	27%	11µM*	?	·
C/C(=N/NC(=O)c1ccco1)c1ccc(NC(=O)c2ccc(F)cc2)cc1	13%	?	29%	?	?	16µM*
COc1ccccc1N(C)S(=O)(=O)c1ccc(C(=O)Nc2nc(C)cs2)cc1	-23%	-3%	-5%	-1%	13µM*	-45%
Cc1ccc(NC(=O)c2cccc3ccccc23)cc1	18%	?	?	15µM*	?	·
Cc1ccc(OCC(=O)N2CCN(c3ccc([N+](=O)[O-])c(N4CCOCC4)c3)CC2)cc1	-1%	-4%	1%	-2%	22%	4%
Cc1cnc(NC(=O)c2cc3c(C)nn(Cc4ccccc4Cl)c3s2)s1	9%	0%	0%	-2%	0%	-15%
O=C(Nc1nc2cc3c(cc2s1)OCO3)C1CC1	9%	28%	?	?	14%	·
COC(=O)c1[nH]c2ccc(Cl)cc2c1NC(=O)CN1CCc2cc(OC)c(OC)cc2C1	7%	-2%	-1%	-1%	9.2µM*	-2%
COC(CN(C(=O)CCl)C(C(=O)NC1CCCCC1)c1ccccc1C)OC (stereo unspecified)	-13%	-12%	-11%	2%	23µM*	-16%[1.84 µM]
COc1ccc(CCn2c(SCC(=O)Nc3cc(C)on3)nc3ccsc3c2=O)cc1OC	2%	4%	-2%	-6%	10µM*	0%
COc1ccc(-c2cn3nc(N4CCCC(C(=O)NCc5ccccc5OC)C4)sc3n2)cc1 (stereo unspecified)	·	·	·	17µM*	·	·
CN(CC(=O)Nc1ccc(Cl)c(C(F)(F)F)c1)C(=O)CCNC(=O)c1ccco1	-2%	-2%	1%	8%	5%	·
O=C(/C=C/c1ccc2c(c1)OCO2)c1ccccn1	?	3.5µM*	2.2µM*	0.34µM*	?	·
COc1ccc(C(=O)NC2=NCCS2)cc1	?	2.8µM*	2.2µM*	19µM*	?	·
S=c1nc(NCCc2ccccc2Cl)c2ccccc2[nH]1	9%	3.5µM*	3.2µM*	-10%	?	·
COc1cccc(/C=N/Nc2ccc(S(=O)(=O)O)cc2)c1O	2%	0%	-8%	?	?	-5%
CCCc1nc2ccccc2n1Cc1ccccc1OC	-3%	-8%	0%	?	?	-47%
CN(C)c1ccc(Nc2nc(N)c3ccccc3n2)cc1	?	0.1µM*	?	0.19µM*	?	·
